Screens deposited in PubChem by National Center for Advancing Translational Sciences (NCATS).
Rows were chosen to be rich in hits. Some 0.44% of all compounds tested hit in one or more screens of this group.
Epigenetic reg – regulators of epigenetic silencing causing reporter derepression in mouse cells; murine LDR cells, GFP reporter derepression, 30 h; Potency, µM (doses to about 53.9 µM), usual class: activators; 280,000 compounds, 0.2% hits; AID 1865; note: nearly all actives have a fitted effect of over 60% in size
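Reporter derepression read as number of fluorescent GFP-positive objects, 20-120 um in size, counted by laser-scanning cytometer. Mouse LDR line with an epigenetically silenced CMV-GFP locus; compound incubation 30 h, 37 C.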
p53 reactivation – re-activators of mutant p53. H1299 p53-A138V BP100-luciferase reporter, luminescence, 24 h. Potency, µM (series often up to 92.2 µM), actives largely listed as activators. 320,000 compounds, 0.063% hits. AID 504706; note: nearly all actives have a fitted effect of over 45% in size
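p53-null H1299 cells stably carrying temperature-sensitive p53-A138V and a BP100-luciferase reporter were pinned with compounds (4-point, 1:5 series) and held 24 hrs at 37 deg C. Luminescence was read 10 min after detection reagent.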
Pin1 inh – blocks the human prolyl isomerase Pin1; 390,000 compounds, 0.009% hits; Pin1 FP peptide displacement, HiFluor488, 10 min; Q13526; Potency, µM (highest dose often 115 µM), hits mostly inhibitors; active = well fitted inhibition curve with a large enough effect in the polarisation, with a control signal flat, not every such curve was filed as active; inconclusive = small, poorly fitted or top-dose-only effect, or effect the other way, or a change in a side signal; inactive = no such curve, though single readings can be large or run the other way; the % refers to the polarisation
Giardia killer – kills Giardia lamblia. Giardia lamblia trophozoite viability. activity change, % at 7.66 µM, hits read low. 340,000 compounds, 0.15% hits; in the data active = activity change below about -80%; inconclusive = between about -30% and that limit;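 note: parasites exposed to compound for two days anaerobically before the ATP read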
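Media and compound were dispensed first, then trophozoites at 100 cells/well; plates sat 48 hrs at 37 deg C without oxygen before ATP luminescence reagent was added and read after 15-30 min at room temperature.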
PI4K2A inh – blocks human PI4K2A kinase activity; purified PI4K2A, ADP-Glo luminescence, 1 h; active compounds read low; AID 1346378; Q9BTU6; activity change, negative = inhibition, % at 76.9 µM; 420,000 compounds, 0.13% hits; in the data active = activity change below about -50%; inconclusive = mostly about -30% to -49%
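PI4K2A activity was measured by ADP-Glo luminescence: enzyme (4 ug/mL stock) and phosphatidylinositol (1.2 mM stock) in Tris pH 7.5/MgCl2/EGTA/Triton X-100 buffer were reacted with ATP (300 microM stock) for one hour at ambient temperature.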
B2AR arrestin – recruits beta-arrestin to the human beta2-adrenergic receptor | 330,000 compounds, 0.02% hits | beta-arrestin recruitment to beta2AR, cell-based reporter | AID 492947 | Potency, µM (highest dose often 46.1 µM), hits mostly activators | P07550; note: nearly all actives have a fitted effect of over 65% in size
Target sequence (P07550 whole entry, looked up): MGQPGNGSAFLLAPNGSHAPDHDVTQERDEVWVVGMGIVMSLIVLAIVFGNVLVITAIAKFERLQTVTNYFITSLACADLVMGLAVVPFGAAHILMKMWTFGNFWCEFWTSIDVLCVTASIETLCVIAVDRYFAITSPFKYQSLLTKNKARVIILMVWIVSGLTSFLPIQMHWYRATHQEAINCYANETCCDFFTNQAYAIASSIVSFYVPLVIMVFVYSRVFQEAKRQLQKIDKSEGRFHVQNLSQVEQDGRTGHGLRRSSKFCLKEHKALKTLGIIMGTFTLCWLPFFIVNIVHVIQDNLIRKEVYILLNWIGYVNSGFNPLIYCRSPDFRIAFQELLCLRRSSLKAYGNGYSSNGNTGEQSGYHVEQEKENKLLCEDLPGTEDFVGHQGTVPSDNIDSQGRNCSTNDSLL
A number is an active result; n = inactive; u = inconclusive; x = not tested or not shown. Unless noted, calls come from the whole dose curve; as a rule, active = well fitted curve in the direction sought with a large enough effect; inconclusive = small, poorly fitted or top-dose-only effect, or another doubt; inactive = no such curve, though single readings can be large; an effect the other way counts as inactive or inconclusive.

SMILES | Epigenetic reg | p53 reactivation | Pin1 inh | Giardia killer | PI4K2A inh | B2AR arrestin
O=C(Nc1cc(S(=O)(=O)N2CCOCC2)ccc1N1CCOCC1)c1ccc([N+](=O)[O-])s1 | x | n | n | -88.8 | n | n
CC(=O)OCCC(CC(C)C)NC(=O)[C@H](CC(C)C)NC(=O)OCc1ccccc1 (stereo partly drawn) | x | x | x | x | n | x
O=C(NC1CC1)c1cc(-c2ccco2)nc2ccccc12 | n | n | 21.3µM | n | u | n
Cc1cc(Br)ccc1NC(=O)C1CCCN(S(=O)(=O)c2cccc3nonc23)C1 (stereo not drawn) | u | x | n | x | n | x
COc1ccc(NC(=O)c2sc3nc(-c4cccnc4)ccc3c2N)cc1 | u | n | u | n | n | n
Cc1ccnc(N/C=C(\C#N)c2nc(-c3cccc(Br)c3)cs2)c1 | 15.8µM | n | u | n | n | n
CC(C)NC(=O)c1ccc(C=O)cc1 | x | x | x | x | n | x
CCCSc1ncc(Cl)c(C(=O)Nc2sc3c(c2C(=O)NCC)CCCC3)n1 | 4.5µM | x | n | x | n | x
COc1cc2nc(/C=C/c3ccc(N(C)C)cc3)sc2cc1SC | 11.2µM | n | u | n | n | n
O=C(c1ccco1)N1CCN(c2nc(-c3ccc(Br)cc3)cs2)CC1 | x | x | n | x | x | x
COc1ccc(C2c3ccc(OCc4ccccc4)cc3Oc3ncn(CCN4CCOCC4)c(=N)c32)cc1OC (stereo not drawn) | x | x | n | x | x | x
Cc1ccccc1N=C1NN=C(c2ccccc2F)CS1 | n | 12.6µM | n | n | n | n
O=C(COC(=O)COc1ccc(Cl)cc1Cl)NC1CC1 | x | n | n | n | n | n
O=C(Nc1nccs1)c1cccc(N2C(=O)c3cccc4c([N+](=O)[O-])ccc(c34)C2=O)c1 | 12.6µM | n | u | n | n | n
COc1ccccc1OC(C)C(=O)Nc1ccc(-c2nc3ccccc3s2)cc1 (stereo not drawn) | 35.5µM | x | n | x | n | x
Cc1nc(SCC(=O)Nc2c(C)n(C)n(-c3ccccc3)c2=O)c(C#N)c(C)c1C | x | n | n | n | n | n
O=[S+]([O-])(/C=C/c1nc(Nc2cc(F)cc(F)c2)c2ncn(CC(F)F)c2n1)c1ccccc1 | x | x | n | x | x | x
Cc1noc(/C=C/c2ccc(-c3ccccc3Cl)o2)c1[N+](=O)[O-] | 7.1µM | n | u | n | n | n
COc1cccc(/C=N/Nc2nccnc2Cl)c1O | n | n | n | n | -59.9 | n
Cc1cnc(NC(=O)Cc2ccc(Br)cc2)s1 | x | n | n | n | n | n
O=C(Nc1nc2c(Cl)cccc2s1)c1ccc([N+](=O)[O-])o1 | x | u | n | -101 | n | n
Cc1ccc(NC(=O)c2sc3nc(-c4ccncc4)ccc3c2N)cc1 | 22.4µM | x | u | x | n | x
COc1cc(C(=O)Nc2ccccc2-c2nc(-c3ccc(C)cc3)no2)cc(OC)c1OC | n | x | n | x | n | x
COc1ccc(-c2ccc3c(N)c(C(=O)Nc4ccc(C(F)(F)F)cc4)sc3n2)cc1OC | n | x | n | x | n | x
Nc1c(C(=O)Nc2ccc(F)c(F)c2)sc2nc(-c3ccncc3)ccc12 | n | x | n | x | n | x
SMILES | Epigenetic reg | p53 reactivation | Pin1 inh | Giardia killer | PI4K2A inh | B2AR arrestin
Nn1cnnc1N/N=C/c1ccc(Cl)c([N+](=O)[O-])c1 | n | n | n | n | -52 | n
O=C1C=CC(=O)c2c(O)c(N3CCN(CCO)CC3)c(Cl)c(O)c21 | x | x | u | n | -56.6 | x
COc1cc(/C=N\Nc2ccc([N+](=O)[O-])cc2)ccc1OCC(=O)Nc1ccc(C)c(C)c1 | 6.31µM | n | u | n | n | n
O=[N+]([O-])c1cc(Cl)ccc1N1CCN(c2cccc(C(F)(F)F)c2)CC1 | n | n | n | n | n | n
COc1cccc(C2c3c(ncn(-c4cccc(C)c4)c3=N)Oc3ccc4ccccc4c32)c1 (stereo not drawn) | x | x | n | x | x | x
COc1cccc(C)c1NC(=O)C(OC(=O)CNC(=O)c1ccccc1)c1ccccc1 (stereo not drawn) | x | x | n | x | x | x
O=c1[nH]sc2cc(Cl)ccc12 | x | x | x | x | n | x
Cc1cccc(NC(=S)NC(=O)C2CC2)c1 | x | 25µM | x | x | x | u
Oc1ccc(CN2CCc3ccccc3C2)c2cccnc12 | 3.55µM | x | n | n | n | x
CCc1cc2cc(OC)c(OC)cc2c(Cc2ccccc2)n1 | x | x | x | x | n | x
